Results from the supplement of paper PMC4840960.
Counter-ions that a name gives are not always drawn. ± gives the standard deviation of the averaged measurements.

Tested on: E18 rat cortical neuron-glia co-culture
Assay: fiber score / MBP score (myelination specific beyond OL differentiation) (ratio); higher = more myelination-specific MBP alignment
Details: 1 µM; treatment time: 8 days (DIV5-DIV13)
How it was run: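 Fiber score divided by MBP score is the read-out; fiber score is continuous MBP fiber length per Olig2+ nucleus, and MBP score is thresholded MBP area × intensity per Olig2+ nucleus. Primary E18 rat cortical co-cultures were dissociated with papain and seeded at 20,000 cells/well on poly-d-lysine/laminin 96-well plates. Library compounds at 1 or 5 µM were given in myelination medium from DIV5 to DIV13, after which cells were fixed in 4 % paraformaldehyde, immunostained for MBP and Olig2 with DAPI, and imaged in four 10X fields per well in duplicate wells.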

Row | Compound | fiber score / MBP score
1 | CC(=O)SCC(Cc1ccccc1)C(=O)NCC(=O)OCc1ccccc1 (stereo not drawn) [Racecadotril] | 0.715
2 | CCOC(=O)C1=C(C)NC(C)=C(C(=O)OC)C1c1cccc([N+](=O)[O-])c1 (stereo not drawn) [Nitrendipine] | 0.92
3 | CC(C(=O)O)c1cccc(C(=O)c2ccccc2)c1 (stereo not drawn) [Ketoprofen] | 0.813
4 | O=C(O)Cc1ccccc1Nc1c(Cl)cccc1Cl [Diclofenac] | 0.824
5 | COc1cc(Cc2cnc(N)nc2N)cc(OC)c1OC [Trimethoprim] | 0.828
6 | CN(C)CCOC(c1ccccc1)c1ccccc1 [Diphenhydramine] | 0.668
7 | N[C@@H](C(=O)N[C@@H]1C(=O)N2C(C(=O)O)=C(CSc3c[nH]nn3)CS[C@H]12)c1ccc(O)cc1 [Cefatrizine] | 0.846
8 | COCCCC/C(=N\OCCN)c1ccc(C(F)(F)F)cc1 [Fluvoxamine] | 1.03
9 | C[C@]12CC[C@@H]3c4ccc(O)cc4CC[C@H]3[C@@H]1CC[C@@H]2O [Estradiol] | 0.747
10 | O=C(c1ccc(OCCN2CCCCC2)cc1)c1c(-c2ccc(O)cc2)sc2cc(O)ccc12 [Raloxifene] | 0.211
11 | C[n+]1ccccc1C=NO [Pralidoxime] | 0.884
12 | Nc1c2c(nc3c1CCC3)CCCC2 [Amiridine] | 0.702
13 | NC(=O)c1cnccn1 [Pyrazinamide] | 0.64
14 | C[C@@H]1C[C@H]2[C@@H]3CCC4=CC(=O)C=C[C@]4(C)[C@@]3(F)[C@@H](O)C[C@]2(C)[C@H]1C(=O)CO [Desoximetasone] | 0.95
15 | CNC(=C[N+](=O)[O-])NCCSCc1csc(CN(C)C)n1 [Nizatidine] | 0.895
16 | O=C(O)COCCN1CCN(C(c2ccccc2)c2ccc(Cl)cc2)CC1 (stereo not drawn) [Virlix] | 0.867
17 | O=C1c2c(O)cc(O)cc2O[C@H](c2ccc(O)c(O)c2)[C@H]1O [Distylin] | 0.8
18 | CCC(C)(C)C(=O)O[C@H]1C[C@@H](C)C=C2C=C[C@H](C)[C@H](CC[C@@H]3C[C@@H](O)CC(=O)O3)[C@H]21 [Simvastatin] | 1.17
19 | Cc1cccc(Nc2ccccc2C(=O)O)c1C [Mefenamic Acid] | 0.791
20 | CC[N+](C)(CC)CCOC(=O)C(O)(c1ccccc1)C1CCCCC1 (stereo not drawn) [Oxyphenonium] | 0.849

Row | Compound | fiber score / MBP score
21 | CC(C)NCC(O)COc1ccc(CCOCC2CC2)cc1 (stereo not drawn) [Betaxolol] | 0.636
22 | Cc1nnc(SCC2=C(C(=O)O)N3C(=O)[C@@H](NC(=O)Cn4cnnn4)[C@H]3SC2)s1 [Cefazolin] | 0.798
23 | CC1CNc2c(cccc2S(=O)(=O)N[C@@H](CCCNC(=N)N)C(=O)N2CC[C@@H](C)C[C@@H]2C(=O)O)C1 (stereo partly drawn) [Argatroban] | 0.647
24 | C#C[C@]1(O)CC[C@H]2[C@@H]3[C@H](C)CC4=C(CCC(=O)C4)[C@H]3CC[C@@]21C [Tibolone] | 0.647
25 | CCN(CC)CCNC(=O)c1cc(Cl)c(N)cc1OC [Metoclopramide] | 0.848
26 | COc1ccnc(C[S+]([O-])c2nc3cc(OC(F)F)ccc3[nH]2)c1OC (stereo not drawn) [Pantoprazole] | 0.86
27 | CC(C)NCC(O)COc1cccc2[nH]ccc12 (stereo not drawn) [Pindolol] | 1.07
28 | C[C@H](CS)C(=O)N1CCC[C@H]1C(=O)O [Captopril] | 0.773
29 | CN1CCN(c2nc3cc(C(F)(F)F)ccc3n3cccc23)CC1 | 0.707
30 | Fc1cncnc1 [5-fluoropyrimidine] | 0.595
31 | CNCCCN1c2ccccc2CCc2ccccc21 [Desipramine] | 0.74
32 | Cc1ccc(NC(=O)c2ccc(CN3CCN(C)CC3)cc2)cc1Nc1nccc(-c2cccnc2)n1 [Imatinib mesylate] | 0.424
33 | Clc1ccc2c(c1)CCc1cccnc1C2=C1CCNCC1 [Desloratadine] | 0.902
34 | COc1cc2nc(N3CCN(C(=O)C4CCCO4)CC3)nc(N)c2cc1OC (stereo not drawn) [Terazosin] | 1.2 ± 0.17
35 | CN(CCOc1ccc(NS(C)(=O)=O)cc1)CCc1ccc(NS(C)(=O)=O)cc1 [Dofetilide] | 1.2
36 | COc1c(N2C[C@@H]3CCCN[C@@H]3C2)c(F)cc2c(=O)c(C(=O)O)cn(C3CC3)c12 [Moxifloxacin] | 0.766
37 | O=C1CN2Cc3c(ccc(Cl)c3Cl)N=C2N1 [Anagrelide hydrochloride] | 0.9
38 | Cc1c(OCC(F)(F)F)ccnc1C[S+]([O-])c1nc2ccccc2[nH]1 (stereo not drawn) [Lansoprazole] | 0.767
39 | CCOC(=O)O[C@]1(C(=O)OCCl)CC[C@H]2[C@@H]3CCC4=CC(=O)C=C[C@]4(C)[C@H]3[C@@H](O)C[C@@]21C [Loteprednol etabonate] | 0.604

Same assay, conditions: 5 µM; treatment time: 8 days (DIV5-DIV13)

Row | Compound | fiber score / MBP score
40 | CC(=O)SCC(Cc1ccccc1)C(=O)NCC(=O)OCc1ccccc1 (stereo not drawn) [Racecadotril] | 0.943
41 | CCOC(=O)C1=C(C)NC(C)=C(C(=O)OC)C1c1cccc([N+](=O)[O-])c1 (stereo not drawn) [Nitrendipine] | 1.09
42 | CC(C(=O)O)c1cccc(C(=O)c2ccccc2)c1 (stereo not drawn) [Ketoprofen] | 0.972
43 | O=C(O)Cc1ccccc1Nc1c(Cl)cccc1Cl [Diclofenac] | 0.883
44 | COc1cc(Cc2cnc(N)nc2N)cc(OC)c1OC [Trimethoprim] | 1.18
45 | CN(C)CCOC(c1ccccc1)c1ccccc1 [Diphenhydramine] | 0.525
46 | N[C@@H](C(=O)N[C@@H]1C(=O)N2C(C(=O)O)=C(CSc3c[nH]nn3)CS[C@H]12)c1ccc(O)cc1 [Cefatrizine] | 0.832
47 | COCCCC/C(=N\OCCN)c1ccc(C(F)(F)F)cc1 [Fluvoxamine] | 0.487
48 | C[C@]12CC[C@@H]3c4ccc(O)cc4CC[C@H]3[C@@H]1CC[C@@H]2O [Estradiol] | 0.62
49 | O=C(c1ccc(OCCN2CCCCC2)cc1)c1c(-c2ccc(O)cc2)sc2cc(O)ccc12 [Raloxifene] | 0.788
50 | C[n+]1ccccc1C=NO [Pralidoxime] | 1.12
51 | Nc1c2c(nc3c1CCC3)CCCC2 [Amiridine] | 0.8
52 | NC(=O)c1cnccn1 [Pyrazinamide] | 0.862
53 | C[C@@H]1C[C@H]2[C@@H]3CCC4=CC(=O)C=C[C@]4(C)[C@@]3(F)[C@@H](O)C[C@]2(C)[C@H]1C(=O)CO [Desoximetasone] | 0.758
54 | CNC(=C[N+](=O)[O-])NCCSCc1csc(CN(C)C)n1 [Nizatidine] | 0.816
55 | O=C(O)COCCN1CCN(C(c2ccccc2)c2ccc(Cl)cc2)CC1 (stereo not drawn) [Virlix] | 0.681
56 | O=C1c2c(O)cc(O)cc2O[C@H](c2ccc(O)c(O)c2)[C@H]1O [Distylin] | 1.16
57 | CCC(C)(C)C(=O)O[C@H]1C[C@@H](C)C=C2C=C[C@H](C)[C@H](CC[C@@H]3C[C@@H](O)CC(=O)O3)[C@H]21 [Simvastatin] | 3.15
58 | Cc1cccc(Nc2ccccc2C(=O)O)c1C [Mefenamic Acid] | 1.3
59 | CC[N+](C)(CC)CCOC(=O)C(O)(c1ccccc1)C1CCCCC1 (stereo not drawn) [Oxyphenonium] | 0.703

Row | Compound | fiber score / MBP score
60 | CC(C)NCC(O)COc1ccc(CCOCC2CC2)cc1 (stereo not drawn) [Betaxolol] | 0.615
61 | Cc1nnc(SCC2=C(C(=O)O)N3C(=O)[C@@H](NC(=O)Cn4cnnn4)[C@H]3SC2)s1 [Cefazolin] | 1.19
62 | CC1CNc2c(cccc2S(=O)(=O)N[C@@H](CCCNC(=N)N)C(=O)N2CC[C@@H](C)C[C@@H]2C(=O)O)C1 (stereo partly drawn) [Argatroban] | 0.566
63 | C#C[C@]1(O)CC[C@H]2[C@@H]3[C@H](C)CC4=C(CCC(=O)C4)[C@H]3CC[C@@]21C [Tibolone] | 0.773
64 | CCN(CC)CCNC(=O)c1cc(Cl)c(N)cc1OC [Metoclopramide] | 0.91
65 | COc1ccnc(C[S+]([O-])c2nc3cc(OC(F)F)ccc3[nH]2)c1OC (stereo not drawn) [Pantoprazole] | 0.933
66 | CC(C)NCC(O)COc1cccc2[nH]ccc12 (stereo not drawn) [Pindolol] | 0.955
67 | C[C@H](CS)C(=O)N1CCC[C@H]1C(=O)O [Captopril] | 0.704
68 | CN1CCN(c2nc3cc(C(F)(F)F)ccc3n3cccc23)CC1 | 0.682
69 | Fc1cncnc1 [5-fluoropyrimidine] | 0.899
70 | CNCCCN1c2ccccc2CCc2ccccc21 [Desipramine] | 0.549
71 | Cc1ccc(NC(=O)c2ccc(CN3CCN(C)CC3)cc2)cc1Nc1nccc(-c2cccnc2)n1 [Imatinib mesylate] | 0.773
72 | Clc1ccc2c(c1)CCc1cccnc1C2=C1CCNCC1 [Desloratadine] | 0.803
73 | COc1cc2nc(N3CCN(C(=O)C4CCCO4)CC3)nc(N)c2cc1OC (stereo not drawn) [Terazosin] | 1.08 ± 0.41
74 | CN(CCOc1ccc(NS(C)(=O)=O)cc1)CCc1ccc(NS(C)(=O)=O)cc1 [Dofetilide] | 0.728
75 | COc1c(N2C[C@@H]3CCCN[C@@H]3C2)c(F)cc2c(=O)c(C(=O)O)cn(C3CC3)c12 [Moxifloxacin] | 0.689
76 | O=C1CN2Cc3c(ccc(Cl)c3Cl)N=C2N1 [Anagrelide hydrochloride] | 0.706
77 | Cc1c(OCC(F)(F)F)ccnc1C[S+]([O-])c1nc2ccccc2[nH]1 (stereo not drawn) [Lansoprazole] | 1.37
78 | CCOC(=O)O[C@]1(C(=O)OCCl)CC[C@H]2[C@@H]3CCC4=CC(=O)C=C[C@]4(C)[C@H]3[C@@H](O)C[C@@]21C [Loteprednol etabonate] | 0.881
